DT40 TDP1 CPT – growth inhibition of DT40 Tdp1-/-;hTDP1 cells with camptothecin (screen for TDP1 inhibitors) | chicken DT40 Tdp1-/-;hTDP1 cells + 20 nM CPT, ATP luminescence, 48 h | Potency, µM (series often up to 46.2 µM), for the others: top-dose activity change, negative = growth inhibition, most hits filed as inhibitors | 420,000 compounds, 12% hits; further: potency means the concentration at half of the fitted maximal effect; on the % scale 0 is the no-effect control and ±100 the full control effect; nearly all actives have a fitted effect of over 55% in size
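Chicken DT40 Tdp1-/- cells complemented with human TDP1, 400 cells/well, exposed to compounds plus 20 nM camptothecin for at least 48 h at 37 C; viability read as ATP content by CellTiter-Glo luminescence.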
TDP1 cell noCPT – qHTS for Inhibitors of human tyrosyl-DNA phosphodiesterase 1 (TDP1): qHTS in cells in absence of CPT; Potency, µM (highest dose often 46.2 µM), for inactives: at the highest dose activity change, negative = growth inhibition, hits mostly inhibitors; DT40 Tdp1-/- hTDP1 cells, no CPT, ATP luminescence, 48 h; 420,000 compounds, 15% hits; further: potency means the concentration at half of the fitted maximal effect; on the % scale 0 is the no-effect control and ±100 the full control effect; nearly all actives have a fitted effect of over 55% in size
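Seeded 400 DT40-hTDP1 cells/well (vehicle DMSO, no 20 nM CPT); pinned compounds; ≥48 hr at 37 °C; CellTiter-Glo luminescence as viability measure.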
IL-1B inflam inh – inflammasome signaling inhibition, IL-1 beta readout; THP-1 LPS/ATP IL-1B secretion, AlphaLISA, 16 h; hits give low values; 360,000 compounds, 4.7% hits; activity change, % at 57.5 µM; AID 743279; in the data active means activity change below about -50%; inconclusive means mostly about -30% to -49%; further: on the % scale 0 is the no-effect control and ±100 the full control effect
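THP-1 cells pretreated 1 hr with compounds (up to 57.5 uM final), then stimulated with LPS (250 ng/mL final) plus ATP (1.25 mM final); secreted IL-1B measured by AlphaLISA after 16 hr, decreased signal indicating inhibition.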
HepG2 viability – HepG2 cytotoxicity, counter-screen for TGF-b inhibitors. HepG2 CAGA-GFP viability, ATP luminescence, 18 h. Potency, µM (series often up to 46.1 µM), for inactives: top-dose activity change, negative = cytotoxicity, usual class: cytotoxic. 410,000 compounds, 0.76% hits. AID 588856; further: potency means the concentration at half of the fitted maximal effect
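HepG2 CAGA-GFP cells (1000/well, DMEM with 1% FBS) received compound, then TGF-beta at 500 pg/mL final, and were incubated 18 hours at 37 degrees C. Viability was read by CellTiter-Glo luminescence. Media-only wells were set as complete cell-killing and DMSO as no toxicity.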
TDP1 block – inhibitors of human tyrosyl-DNA phosphodiesterase TDP1; Q9NUW8; recombinant TDP1, AlphaScreen DNA substrate cleavage; Potency, µM (highest dose often 130 µM), for the others: at the top dose activity change, negative = inhibition, usual class: inhibitors; 350,000 compounds, 0.28% hits; AID 485290; further: potency means the concentration at half of the fitted maximal effect; on the % scale 0 is the no-effect control and ±100 the full control effect; nearly all actives have a fitted effect of over 40% in size
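Compounds were preincubated with Tdp1 (1 nM final) for 15 min at room temperature before substrate (15 nM final) started a 5 min reaction; beads (10 ug/ml final) were then added for 10 min before AlphaScreen detection.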
TGFb inhibitor – inhibitors of TGF-b signaling | Potency, µM (titrated, usually from 46.1 µM), inactives show top-dose activity, negative = inhibition, hits mostly inhibitors | 410,000 compounds, 1.2% hits | AID 588855 | HepG2 CAGA-GFP TGF-b/SMAD3 reporter, GFP fluorescence, 18 h; TGF-beta stimulated, 500 pg/mL final; further: potency means the concentration at half of the fitted maximal effect; on the % scale 0 is the no-effect control and ±100 the full control effect; nearly all actives have a fitted effect of over 65% in size
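Read-out: total well GFP (ex488/em500-530) summed from mean per-cell fluorescence. Cells: HEPG2 CAGA-GFP, 1% FBS DMEM, 18 h at 37 degrees C with 500 pg/mL final TGF-beta. Unstimulated wells served as the full-inhibition control; stimulated DMSO wells = 0%.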
* marks the source's active call; other numbers are inactive results; u = inconclusive; x = no result shown; [ ] = remark or other dose. A selection: hits, their analogues and other compounds. The true share with any hit is near 18%. Unless noted, the call rests on the fitted dose curve; in most records, active means well fitted curve in the direction sought with a large enough effect; inconclusive means small, poorly fitted or top-dose-only effect, or another doubt; inactive means no such curve, though single readings can be large; an effect the other way counts as inactive or inconclusive.

SMILES	DT40 TDP1 CPT	TDP1 cell noCPT	IL-1B inflam inh	HepG2 viability	TDP1 block	TGFb inhibitor
COc1cc(OC)c2c(-c3ccccc3)cc(=O)oc2c1C(CCN1CCN(c2ccccc2)CC1)c1ccc(N(C)C)cc1 (stereo not given)	15µM*	23µM*	-6	3%	24%	u
CC(C)CNC(=O)C1(C)CCCN1C(=O)c1ccncc1 (stereo not given)	3%	-14%	19	7%	x	2%
CCOC(=O)CCN1C(=O)[C@H]2[C@H]3[C@H](O)[C@H](O)C/C(=N/NC(=O)OCc4ccc(OC)cc4)[C@@H]3CC[C@@H]2C1=O	x	x	x	x	3%[21 µM]	x
C=CCN(c1ccc(C(=O)Nc2cccc(C)c2)cc1)S(C)(=O)=O	21%	-2%	27	-6%	3%	-1%
CSCCC(NS(=O)(=O)c1ccc2c(c1)oc(=O)n2C)C(=O)N1CCN(c2cccc(Cl)c2)CC1 (stereo not given)	u	21µM*	x	-6%	-1%	u
O=C(O)c1c(Cl)c(Cl)c(Cl)c(Cl)c1-c1c2cc(I)c(=O)c(I)c-2oc2c(I)c(O)c(I)cc12	u	15µM*	x	x	29%	x
COC(=O)c1sc(-c2ccccc2)cc1NC(=O)c1ccc(F)cc1	u	u	4	-5%	3%	6%
COC(=O)c1ccccc1NC(=O)CSc1nc2nc(C)cc(C)n2n1	x	x	x	5%	2%	8%
COc1ccc(Cn2c(C(=O)O)c(CNCCc3cc(OC)ccc3OC)c3ccc(C)cc32)cc1	u	16µM*	x	-96%	11%	u
Cc1ccc2nc(-c3cccc(S(=O)(=O)N4CCCC4)c3)cn2c1	-5%	-3%	5	-6%	1%	1%
COc1ccc(-c2cn3nc(N4CCCC(C(=O)Nc5ccccc5F)C4)sc3n2)cc1 (stereo not given)	21µM*	15µM*	x	8%	7%	u
COc1ccc2[nH]c(=O)c(CN(Cc3ccco3)Cc3nnnn3Cc3ccccc3)cc2c1	21µM*	16µM*	-8	-7%	7%	-9%
O=c1cc2oc3cc(O)c(O)cc3c(-c3ccccc3[N+](=O)[O-])c-2cc1O	21µM*	23µM*	-7	-15%	x	-24%
Cc1ccc2nc3c(c(Nc4ccc(O)cc4)c2c1)CCC3	u	18µM*	-6	-38%	x	u
Cc1cc(=O)oc2cc(NC(=O)[C@H](CCCCN)NC(=O)[C@H](CC3CCCCC3)NC(=O)OCC3c4ccccc4-c4ccccc43)ccc12	x	x	x	x	25%	x
COC(=O)N=Nc1c(O)[nH]c2ccc(Br)cc12	-9%	u	19	10%	6%	7%
O=C(N1CCOCC1)C1(S(=O)(=O)c2ccccc2)CC=CC1	-19%	-10%	12	2%	x	0%
Cc1cccc2sc(N(CCCN(C)C)C(=O)COc3ccccc3)nc12	-5%	-6%	x	-32%	7%	x
Cc1cc(N2CCN(C)CC2)nc2ccc(NC(=O)Nc3cccc(Cl)c3)cc12	8.2µM*	4.6µM*	x	-107%	2%	u
CC(C)C(NC(=O)c1ccc(Cl)cc1)C(=O)NCC1CCCO1 (stereo not given)	-13%	-9%	3	3%	5%	6%
NC(=S)N=Nc1c(O)n(CCCl)c2ccc(Cl)cc12	u	23µM*	-9	-44%	0%	-19%
O=C(N/N=C/c1ccc([N+](=O)[O-])cc1)c1cccs1	u	-22%	u	-11%	x	-1%

From PubChem
